Results: PubChem BioAssay AID651703 (Broad Institute, 2012)
The whole screen tested about 1,200 compounds, of which about 970 (81%) were called active. The rule behind the calls is not given here. So high a share suggests a set chosen from earlier hits. Not all results are given here. Entries with a potency or affinity are not part of this list.

target: Transforming acidic coiled-coil-containing protein 3 (Homo sapiens) (UniProt Q9Y6A5); test: inhibition of ARNT PAS-B/TACC3 complex formation – biochemical, AlphaScreen, cherry-picked samples, confirmation (AID 651703); details: AlphaScreen His-ARNT PAS-B / GST-TACC3 binding, luminescence; series mostly up to 68 µM;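 note: TACC3 partner is the GST-tagged E629A mutant dimer; hits lower the signal meaning they disrupt ARNT binding to TACC3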

outcome, inactive:
Clc1ccc(SCc2cc(N3CCOCC3)nc(-c3ccccn3)n2)cc1, CCOc1cc(/C=N/Nc2ncc(C)c(=O)[nH]2)ccc1O, O=C1C2CCCCN2C(=O)N1CCCCN1CCN(c2cccc(Br)c2)CC1 (stereo unspecified), O=C(CCC(=O)c1cccs1)OCc1nnc(-c2ccccc2)o1, CCc1c(C)nc(Nc2nc(C)c3ccc(OC)cc3n2)[nH]c1=O, CCN(C(=O)CSc1nccn1C)c1cccc2ccccc12, COc1cc2c(cc1OC)C(Cc1ccccc1[N+](=O)[O-])=NCC2, CCSc1nnc(NC(=O)C2CCCCC2C(=O)O)s1 (stereo unspecified), O=C(Nc1nnc(-c2ccccc2)s1)c1cc(-c2ccccc2)on1, CC(C)NC(=O)Nc1cccc2c1O[C@H](CN(C)C(=O)Nc1ccc(C(F)(F)F)cc1)[C@@H](C)CN([C@@H](C)CO)C2=O, C[C@@H]1CN([C@@H](C)CO)C(=O)c2cc(NC(=O)C3CC3)ccc2O[C@H]1CN(C)C(=O)Nc1ccc(F)cc1, C[C@@H]1CN([C@H](C)CO)C(=O)Cc2cc(NC(=O)Nc3cccc4ccccc34)ccc2O[C@@H]1CN(C)Cc1ccc(C(=O)O)cc1, C[C@H]1CN([C@@H](C)CO)C(=O)Cc2cc(NC(=O)Nc3cccc4ccccc34)ccc2O[C@H]1CN(C)CC1CCCCC1, C[C@H](CO)N1C[C@H](C)[C@@H](CN(C)C(=O)Nc2ccc3c(c2)OCO3)Oc2ccc(NC(=O)CCN3CCOCC3)cc2CC1=O, COCCCN=Cc1c(-c2ccccc2)[nH]n(-c2nc3ccccc3s2)c1=O, COc1ccc(-c2[nH]ncc2/C=N\NC(=O)c2cccs2)cc1OC, C#CCOc1ccc(OC)cc1C(c1c(C)[nH][nH]c1=O)c1c(C)[nH][nH]c1=O, CCOc1ccc(Cl)cc1C(c1c(C)[nH][nH]c1=O)c1c(C)[nH][nH]c1=O, CCCN(C)C[C@@H]1Oc2ncc(C#CCC(C)C)cc2C(=O)N([C@@H](C)CO)C[C@H]1C, O=C(O)c1ccccc1-c1ccccc1C(=O)Nc1ccc2c(c1)[nH]c(=O)c1ccccc12, O=C(Nc1nc2ccccc2s1)c1cc(-c2ccccc2)on1, Cc1onc(-c2c(Cl)cccc2Cl)c1C(=O)Nc1ccc(N2CCOCC2)cc1, Cc1ccc(C(=O)Oc2ccc(/C=C3\C(=N)N4N=C(N5CCOCC5)SC4=NC3=O)cc2)cc1, O=C1CCN(Cc2ccccc2)C=C1c1ccc(C(F)(F)F)cc1, Cc1cccc(Oc2nc(-c3ccccn3)nc3ccccc23)c1, Nc1cc2cccnc2cc1Cl, O=C(C[C@H]1C=C[C@@H](NC(=O)Nc2ccc3c(c2)OCO3)[C@H](CO)O1)NCc1ccc(Cl)cc1, N#CC1=C(N)Oc2n[nH]c(-c3ccccn3)c2C1c1c(F)cccc1Cl (stereo unspecified), CCN(CC)C(=O)[C@H]1C[C@H](CC(=O)NCc2ccc(OC)c(OC)c2)C(=O)N2CCc3c([nH]c4ccc(Cl)cc34)[C@]12C, CN1CCN(S(=O)(=O)c2cccc(C(=O)Nc3sccc3C(N)=O)c2)CC1, O=C(NCC1CCCCC1)c1cc(-c2ccccc2)on1, COC(=O)c1sc(N)c(C(=O)OC)c1Cn1ncc(Cl)c(Cl)c1=O, Cc1ccccc1CNC(=O)c1cc(-c2ccccc2)on1, CC1=NN(c2ccccc2C)C(=O)C1, COc1cc(NC(=O)C(=O)Nc2ccc3nc4n(c(=O)c3c2)CCCCC4)cc(OC)c1OC, CN(C)c1ccc2c(c1)[C@@H]1C[C@@H](CC(=O)N3CCOCC3)O[C@@H](CO)[C@@H]1O2, O=C(C[C@H]1C[C@H]2c3cc(NC(=O)NC4CCCCC4)ccc3O[C@H]2[C@H](CO)O1)NCc1ccccc1, Clc1nssc1=Nc1nncs1, COCCNC(=O)C[C@@H]1C[C@H]2c3cc(NC(=O)C4CCOCC4)ccc3O[C@H]2[C@H](CO)O1, COc1ccccc1OCc1nc(C#N)c(NCCCn2ccnc2)o1, Cc1c(CC(=O)NCCCCCC(=O)O)c(=O)oc2cc3occ(-c4ccccc4)c3cc12, Cc1c(CCC(=O)O)c(=O)oc2c(C)c3occ(-c4ccc(Cl)cc4)c3cc12, Cc1coc2c(C)c3oc(=O)c(CCC(=O)N[C@@H](C)C(=O)N[C@@H](Cc4ccccc4)C(=O)O)c(C)c3cc12, COc1ccc(N(C(C)=O)c2nc3ccccc3[nH]2)cc1, Cc1cc(C)n(S(=O)(=O)c2ccc(Cl)cc2)n1, O=C(CCc1ccccc1)Nc1nnc(-c2ccccn2)o1, CC(=O)Nc1ccc2nc3ccccc3nc2c1, Cc1ccc(NC(=O)c2cc(-c3ccccc3)on2)cn1, Cc1ccc(C2CCN(C(=S)Nc3cccc(C)c3)C2)cc1 (stereo unspecified), CO[C@@H]1CN(C)C(=O)c2cc(NC(=O)c3ccccc3)ccc2OC[C@@H](C)N(C(=O)C2CC2)C[C@H]1C, CO[C@H]1CN(C)C(=O)c2cc(NC(=O)NC3CCCCC3)ccc2OC[C@H](C)N(CC2CC2)C[C@@H]1C, CCCNC(=O)Nc1ccc2c(c1)OC[C@H](C)N(C(=O)c1ccccc1F)C[C@@H](C)[C@@H](OC)CN(C)C2=O, Cc1cccc(NC(=O)c2cc(-c3ccccc3)on2)n1, O=C(Nc1ccc2ccccc2n1)c1cc(-c2ccccc2)on1, CN1/C(=N\O)c2cccc3cccc1c23, O=C(C[C@@H]1C[C@@H]2c3cc(NC(=O)C4CCOCC4)ccc3O[C@@H]2[C@H](CO)O1)NCc1cccnc1, CC(C)NC(=O)N1[C@H](CO)[C@@H]2c3ccccc3NC[C@@H]21, O=C(Nc1ncc(-c2ccccc2)o1)c1cc(-c2ccccc2)on1, COC(=O)C[C@@H]1C[C@H]2c3cc(N(C)C)ccc3O[C@H]2[C@@H](CO)O1, COc1ccc(OC)c(NC(=O)COC(=O)Cn2nnc(-c3ccccc3)n2)c1, COC(=O)c1[nH]c2cc(OC)c(OC)cc2c1NC(=O)Oc1ccccc1, CC(C)NC(=O)N(C)C[C@H]1OCCCC[C@H](C)Oc2ccc(NC(=O)Cc3ccccc3)cc2C(=O)N([C@H](C)CO)C[C@H]1C, CC(C)NC(=O)Nc1ccc2c(c1)C(=O)N([C@H](C)CO)C[C@@H](C)[C@@H](CN(C)C(=O)Nc1ccccc1)OCCCC[C@@H](C)O2, C[C@@H]1CN([C@@H](C)CO)C(=O)c2cc(NC(=O)CCCN(C)C)ccc2O[C@@H](C)CCCCO[C@H]1CN(C)C(=O)Nc1cccc2ccccc12, CC(C)NC(=O)Nc1ccc2c(c1)C(=O)N([C@@H](C)CO)C[C@H](C)[C@@H](CN(C)C)OCCCC[C@H](C)O2, C[C@H](CO)N1C[C@H](C)[C@H](CN(C)C(=O)Nc2cccc3ccccc23)OCCCC[C@H](C)Oc2ccc(NC(=O)CCCN(C)C)cc2C1=O, C[C@@H]1CN([C@@H](C)CO)C(=O)c2cc(NC(=O)C3CCCCC3)ccc2O[C@@H](C)CCCCO[C@@H]1CN(C)C(=O)NC1CCCCC1, O=C(c1cc(-c2ccccc2)on1)N1CCC(N2CCCC2)CC1, O=C(Nc1nc(-c2ccccc2)cs1)c1cc(-c2ccccc2)on1, COc1ccc(-c2cnc3c(c2)C(=O)N([C@@H](C)CO)C[C@H](C)[C@@H](CN(C)Cc2cccnc2)O3)cc1, CNC[C@@H]1Oc2c(NS(=O)(=O)c3cccs3)cccc2C(=O)N([C@@H](C)CO)C[C@H]1C, C[C@@H]1CN([C@H](C)CO)C(=O)c2cc(NS(C)(=O)=O)ccc2O[C@@H]1CN(C)S(=O)(=O)c1ccc(F)cc1, C[C@@H]1CN([C@H](C)CO)C(=O)c2cccc(NC(=O)c3ccncc3)c2O[C@@H]1CN(C)Cc1ccc(-c2ccccc2)cc1, COc1ccc(S(=O)(=O)Nc2ccc3c(c2)C(=O)N([C@H](C)CO)C[C@H](C)[C@H](CN(C)S(=O)(=O)c2ccc(C)cc2)O3)cc1, O=C(CN1CCCCCC1)Nc1ccccc1[N+](=O)[O-], Cc1nnc(NC(=O)CSc2nnc(CNC(=O)c3ccc(S(=O)(=O)N(C)C)cc3)o2)s1, CCN(CC(=O)NCc1cccs1)CC(=O)Nc1cccc(S(N)(=O)=O)c1, Cc1c(CC(=O)NCC(=O)NCC(=O)O)c(=O)oc2cc3oc4c(c3cc12)CCCC4, Cc1cc(F)ccc1NS(=O)(=O)c1cccc2nsnc12, CC(=O)NC1=NC(=O)/C(=C/c2cn(C(C)=O)nc2-c2ccccc2)S1, Cc1ccc(-c2nc(C)sc2CC(=O)NCc2ccco2)cc1, Cc1cc(=O)n(-c2ccc(O)cc2)[nH]1, O=C(NCC1CCCO1)c1onc(CSc2ccc(F)cc2)c1C(=O)O (stereo unspecified), Cc1cc(C)c(S(=O)(=O)N2CCCC2=O)c(C)c1N(C)S(C)(=O)=O, O=C(C[C@H]1C=C[C@@H](NC(=O)C2CC2)[C@@H](CO)O1)Nc1nccs1, Cc1[nH]n2c(=O)c3c(nc2c1-c1ccccc1)CCC3, COc1cc(/C=C2\S/C(=N/S(=O)(=O)c3ccccc3)NC2=O)c([N+](=O)[O-])cc1OC, COc1ccc(Cc2nnc(N/N=C(\C)c3ccccc3)[nH]c2=O)cc1OC, O=C(CSc1nnc(-c2ccccn2)o1)Nc1ccccc1C(F)(F)F, O=C(c1cc(-c2ccccc2)on1)N1CCc2cccnc21, CN1CCN(C(=O)c2cc(-c3ccccc3)on2)CC1
